# Measured values published in the supplement of paper PMC11060735.
# Where “and” joins values, the source holds several entries; their conditions need not be identical. Equal values may be shown once. Where a name gives a salt, the structure may show the parent alone. ± gives the standard deviation of the averaged measurements. The full ranking holds about 1,800 compounds; the median of “GFP- (p16Ink4a-) cell count relative to negative-control wells” is about 0.99, and the lowest 2% start at about 0.5. The sample as a whole holds a higher share of the lowest values than the screen did.
# Tested on: mouse p16Ink4a+/- lung fibroblasts (INKBRITE, bleomycin-injured)
# Assay: GFP- (p16Ink4a-) cell count relative to negative-control wells (fold of vehicle); higher = more p16Ink4a- cells surviving
# Settings: 1 µM; 3 days
row,SMILES,GFP-
1,CC(=O)SCC(Cc1ccccc1)C(=O)NCC(=O)OCc1ccccc1 (stereo not drawn) [Racecadotril],0.972
2,C=C1C(=O)O[C@@H]2/C=C(\C)CC/C=C(\C)CC[C@@H]12 [Costunolide],1.1
3,CC1(C)Cc2c(-c3ccccc3)c(-c3ccc(Cl)cc3)c(CC(=O)O)n2C1 [Licofelone],0.892
4,C=CCc1ccc(O)c(-c2cc(CC=C)ccc2O)c1 [Magnolol],0.993
5,C=CCc1cccc(/C=N/NC(=O)CN2CCN(Cc3ccccc3)CC2)c1O,0.654
6,Cc1cc(C)c2c(c1)[C@@H](N(Cc1cc(C(F)(F)F)cc(C(F)(F)F)c1)c1nnn(C)n1)CCCN2C[C@H]1CC[C@H](C(=O)O)CC1 [Evacetrapib],0.993
7,Cc1ccc(Nc2nccc(N(C)c3ccc4c(C)n(C)nc4c3)n2)cc1S(N)(=O)=O [Pazopanib],0.999 and 1.07
8,CC(C)=CCC[C@](C)(O[C@@H]1O[C@H](CO[C@@H]2OC[C@@H](O)[C@H](O)[C@H]2O)[C@@H](O)[C@H](O)[C@H]1O)[C@H]1CC[C@]2(C)[C@@H]1[C@H](O)C[C@@H]1[C@@]3(C)CC[C@H](O[C@@H]4O[C@H](CO)[C@@H](O)[C@H](O)[C@H]4O)C(C)(C)[C@@H]3CC[C@]12C [Gynostemma Extract],1.07
9,CCOC(=O)C1=C(C)N=C(C)/C(=C(/O)OCC)C1c1ccccc1/C=C/C(=O)OC(C)(C)C (stereo not drawn) [Lacidipine],1.08
10,O=S(=O)(c1ccccc1)N(CC(F)(F)F)c1ccc(C(O)(C(F)(F)F)C(F)(F)F)cc1,0.972
11,Cc1ccnc2c1NC(=O)c1cccnc1N2C1CC1 [Nevirapine],1.06
12,CCCC(=O)Nc1cccc(NC(=O)c2ccccc2Br)c1,1.03
13,COc1ccc(C[C@H](NC(=O)[C@H](C)NC(=O)CN2CCOCC2)C(=O)N[C@@H](Cc2ccccc2)C(=O)[C@]2(C)CO2)cc1,0.791
14,"C[N+](C)(C)CC(O)CC(=O)O (stereo not drawn) [Carnitine Hydrochloride, Carnitine (dl) Hydrochloride]",1.1
15,CC(C(=O)O)c1ccc2c(c1)CC(=O)c1ccccc1S2 (stereo not drawn) [Zaltoprofen],1.01
16,C=CC(=O)Nc1ccc2ncnc(Nc3cccc(Br)c3)c2c1,0.994
17,Cn1ncnc1[C@H]1c2nnc(O)c3cc(F)cc(c23)N[C@@H]1c1ccc(F)cc1,0.616 ± 0.066
18,CC1=C(C(=O)OC2CCCCC2)C(c2ccc([N+](=O)[O-])cc2)C2=C(O)CC(C)(C)CC2=N1 (stereo not drawn),0.82
19,CC[C@]1(O)C[C@@H]2CN(CCc3c([nH]c4ccccc34)[C@@](C(=O)OC)(c3cc4c(cc3OC)N(C=O)[C@@H]3C45CCN4CC=C[C@](CC)([C@H]45)[C@@H](OC(C)=O)[C@]3(O)C(=O)OC)C2)C1 (stereo partly drawn) [Vincristine],0.699
20,C#Cc1cccc(Nc2ncnc3cc(OC)c(OCCCCCCC(=O)NO)cc23)c1,1.01 ± 0.091
21,"CC(=O)[C@]1(O)Cc2c(O)c3c(c(O)c2[C@@H](O[C@H]2C[C@H](N)[C@H](O)[C@H](C)O2)C1)C(=O)c1ccccc1C3=O [Idarubicin, Idarubicin Hydrochloride]",0.224
22,CCN1CCC[C@H]1CNC(=O)c1cc(S(N)(=O)=O)ccc1OC [Levosulpiride],0.964
23,OC[C@@H](O)CN1CCN(c2ccccc2)CC1 [Levodropropizine],1.05
24,Cc1cccc(C)c1OCC(=O)N[C@@H](Cc1ccccc1)[C@@H](O)C[C@H](Cc1ccccc1)NC(=O)[C@H](C(C)C)N1CCCNC1=O [Lopinavir],0.947
25,CN1CCN(c2c(F)cc3c(=O)c(C(=O)O)cn4c3c2OCN4C)CC1 [Marbofloxacin],1.07

row,SMILES,GFP-
1,CCOc1ccc(Cc2cc([C@@H]3O[C@H](CO)[C@@H](O)[C@H](O)[C@H]3O)ccc2Cl)cc1 [Dapagliflozin],1.12
2,O=C(NCc1ccccc1)c1csc(Nc2ccncn2)n1 [Thiazovivin],1.04
3,O=C(c1ccc(F)cc1)C1CCN(CCn2c(=O)[nH]c3ccccc3c2=O)CC1 [Ketanserin Tartrate],0.924
4,COc1cc(N2CCC(N(C)C)CC2)ccc1Nc1ncc(Cl)c(Nc2ccccc2P(C)(C)=O)n1,1.08
5,CC(C)(C)c1nc(-c2cccc(NS(=O)(=O)c3c(F)cccc3F)c2F)c(-c2ccnc(N)n2)s1 [Dabrafenib],0.448
6,CCn1cc(C(=O)O)c(=O)c2ccc(C)nc21 [Nalidixic Acid],0.895
7,COc1cc([C@@H]2c3cc4c(cc3[C@@H](O[C@@H]3O[C@@H]5CO[C@@H](C)O[C@H]5[C@H](O)[C@H]3O)[C@H]3COC(=O)[C@H]23)OCO4)cc(OC)c1O [Etoposide],0.985
8,Cc1cc(C)c(/C=C2\C(=O)Nc3ccccc32)[nH]1 [Semaxanib],0.862
9,CCN(CC)C(=S)SSC(=S)N(CC)CC [Disulfiram],0.453
10,CCN1CCN(Cc2ccc(Nc3ncc(F)c(-c4cc(F)c5nc(C)n(C(C)C)c5c4)n3)nc2)CC1,0.983
11,CCOC(=O)[C@H](CCc1ccccc1)N[C@@H](C)C(=O)N1CCC[C@H]1C(=O)O [Enalapril],1
12,Cc1cc(=O)oc2cc(O)ccc12 [7-hydroxy-4-methyl-2H-chromen-2-one],1.08
13,CS(=O)(=O)OCCCCOS(C)(=O)=O [Busulfan],0.83
14,C#Cc1cccc(Nc2ncnc3cc(OCCOC)c(OCCO)cc23)c1,0.823
15,COc1cc(-c2cc3ccccc3[nH]2)[nH]c1/C=C1\N=C(C)C=C1C [Obatoclax Mesylate],0.249
16,COc1ccc(CNc2nc(N3CCC[C@H]3CO)ncc2C(=O)NCc2ncccn2)cc1Cl [Avanafil],1.06
17,CCOc1ccc2ccccc2c1C(=O)N[C@@H]1C(=O)N2[C@@H]1SC(C)(C)[C@@H]2C(=O)O [Nafcillin Sodium],0.94
18,Cc1[nH]c(/C=C2\C(=O)Nc3ccccc32)c(C)c1CCC(=O)O [Orantinib],1.09
19,CNCc1ccc(-c2[nH]c3cc(F)cc4c3c2CCNC4=O)cc1 [Rucaparib],0.817 ± 0.037
20,C[C@@H]1O[C@@H](O[C@H]2[C@H](Oc3cc(O)c4c(c3)O[C@H](c3ccc(O)cc3)CC4=O)O[C@H](CO)[C@@H](O)[C@@H]2O)[C@H](O)[C@H](O)[C@H]1O [Naringin],1.1
21,Cc1ccc(CNc2ncnc3ccc(-c4ccc(CO)o4)cc23)o1,0.793
22,Cc1[nH]c(/C=C2\C(=O)Nc3ccc(S(=O)(=O)N(C)c4cccc(Cl)c4)cc32)c(C)c1C(=O)N1CCN(C)CC1,0.704
23,NC1(c2ccc(-c3nc4ccn5c(O)nnc5c4cc3-c3ccccc3)cc2)CCC1,0.82
24,C[C@@]1(C(=O)Nc2ccc(F)nc2)CCCN1c1nc(Nc2cc(C3CC3)[nH]n2)c2cccn2n1,0.776
25,C[C@@H](CN1CC(=O)NC(=O)C1)N1CC(=O)NC(=O)C1 [Dexrazoxane],0.899

row,SMILES,GFP-
1,CN1CCOC(c2ccccc2)c2ccccc2C1 (stereo not drawn) [Nefopam],1.1
2,NCC(=O)Nc1ccc(-n2nc(C(F)(F)F)cc2-c2ccc3c(ccc4ccccc43)c2)cc1,1.1
3,Cc1[nH]c(/C=C2\C(=O)Nc3ccc(S(=O)(=O)Cc4c(Cl)cccc4Cl)cc32)c(C)c1C(=O)N1CCC[C@@H]1CN1CCCC1,0.404
4,O=C1CCC[C@@H]2[C@H]3CCC[N+]4([O-])CCC[C@@H](CN12)[C@@H]34 (stereo partly drawn) [Oxymatrine],1.08
5,CCc1cnn2c(NCc3ccc[n+]([O-])c3)cc(N3CCCC[C@H]3CCO)nc12 [Dinaciclib],0.383
6,Clc1ccc(C(Cn2ccnc2)OCc2ccsc2Cl)c(Cl)c1 (stereo not drawn) [Tioconazole],0.993
7,CCN(CC)CCCCNc1ncc2cc(-c3cc(OC)cc(OC)c3)c(NC(=O)NC(C)(C)C)nc2n1,0.935
8,O=C1C[C@@H](c2ccc(O)cc2)Oc2cc(O)cc(O)c21 [Naringenin],0.938
9,Nc1ccc(-c2ccc3ncc4ccc(=O)n(-c5cccc(C(F)(F)F)c5)c4c3c2)cn1 [Torin 2],0.456
10,Nc1cc(C(F)(F)F)c(-c2cc(N3CCOCC3)nc(N3CCOCC3)n2)cn1 [Buparlisib],0.719
11,"NC(=O)N1c2ccccc2CC(=O)c2ccccc21 [Oxcarbazepine, Trileptal]",1.06
12,O=C(O)C1=CO[C@@H](O[C@@H]2O[C@H](CO)[C@@H](O)[C@H](O)[C@H]2O)[C@@H]2C(CO)=CC[C@H]12 [Geniposidic acid],1.05
13,Cc1nc(NC(=O)N2CCC[C@H]2C(N)=O)sc1-c1csc(C(C)(C)C)n1,1.03
14,CC1=NC(N)=C(C(=O)OC2CN(C(c3ccccc3)c3ccccc3)C2)C(c2cccc([N+](=O)[O-])c2)/C1=C(/O)OC(C)C (stereo not drawn) [Azelnidipine],1.11
15,Cn1c(=O)cc(N2CCC[C@@H](N)C2)n(Cc2cc(F)ccc2C#N)c1=O [Trelagliptin],0.941
16,CCOC(=O)[C@H](CCc1ccccc1)N[C@H]1CCc2ccccc2N(CC(=O)O)C1=O [Benazepril],1.01
17,CNC(=O)[C@H](Cc1ccccc1)NC(=O)[C@H](CC(C)C)[C@H](CSc1cccs1)C(=O)NO [Batimastat],1.08
18,O=C(O)CCNC(=O)c1ccccc1 [Betamipron],1.06
19,CC(C)N(CCCNC(=O)Nc1ccc(C(C)(C)C)cc1)C[C@H]1O[C@@H](n2cc(Br)c3c(N)ncnc32)[C@H](O)[C@@H]1O,1.01 ± 0.042
20,CCOc1ccn(-c2ccc(F)cc2)c(=O)c1C(=O)Nc1ccc(Oc2ccnc(N)c2Cl)c(F)c1,0.736
21,COc1cc2nc(N3CCN(C(=O)C4CCCO4)CC3)nc(N)c2cc1OC (stereo not drawn) [Terazosin],0.942
22,CC1(C)SC2C(NC(=O)[C@H](NC(=O)N3CCNC3=O)c3ccccc3)C(=O)N2C1C(=O)O (stereo partly drawn) [Azlocillin sodium salt],0.956
23,C[C@H](NCc1ccc(OCc2cccc(F)c2)cc1)C(N)=O [Safinamide],1.06
